Assay outcomes as filed in PubChem.
G9a inh: G9a (human) methyltransferase inhibition; Q96KQ7; G9a H3K9 monomethylation, AlphaScreen, 2 h; Potency, µM (series often up to 102 µM), for inactives: at the highest dose activity, negative = inhibition, hits mostly inhibitors; 8.8% of 350,000 active; AID 504332; note: potency is the fitted concentration of half-maximal effect; % is set by controls: 0 for no effect and ±100 for the full control effect; nearly all actives have a fitted effect of over 75% in size
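AlphaScreen detection with an anti-monomethyl H3K9 antibody quantified product after a 2 h room-temperature reaction containing 500 nM biotinylated H3K9 peptide, 20 µM SAM and 20 nM enzyme, which had been preincubated 15 min with compound.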
PI5P4K alpha inh: inhibitors of human PI5P4K alpha | P48426 | PI5P4Kalpha enzyme, ADP-Glo luminescence, 60 min; active compounds read low | max response, % | 1.2% of 330,000 active | AID 652105; active = max response of -50% or lower; inconclusive = between -30% and -50%; inactive = -30% or higher; note: value at the top dose of about 77 µM; % is set by controls: 0 for no effect and ±100 for the full control effect
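PI5P4Kalpha ADP-Glo assay; 5 microM ATP final; 60 min RT reaction; HEPES pH 7.4/EGTA/CHAPS, 5% DMSO; controls lacking substrate or enzyme; luminescent end-point.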
HP1b binding inh: blocks HP1-beta chromodomain binding to methylated histone tails. Potency, µM (doses to about 114 µM), inactives show at the top dose activity change, negative = inhibition, usual class: inhibitors. P83916. 0.56% of 390,000 active. AlphaScreen HP1-beta / biotin-H3K9me3 peptide binding; note: potency is the fitted concentration of half-maximal effect; nearly all actives have a fitted effect of over 70% in size
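HP1-beta protein (50 nM final) preincubated 30 min at room temperature with biotinylated H3(1-18)K9me3 peptide (50 nM) in PBS pH 7.4, 0.01% Tween-20, then compound added for 30 min. AlphaScreen streptavidin donor/nickel chelate acceptor beads (10 ug/mL final), 30 min dark, luminescence read.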
BAZ2B inh: BAZ2B (human) inhibition. AlphaScreen BAZ2B-H3K14Ac peptide displacement. Potency, µM (highest dose often 114 µM), for the others: at the top dose activity change, negative = inhibition, actives largely listed as inhibitors. 4.4% of 360,000 active; note: potency is the fitted concentration of half-maximal effect; % is set by controls: 0 for no effect and ±100 for the full control effect; nearly all actives have a fitted effect of over 60% in size
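Complex of BAZ2B and biotin-H3K14Ac (50 nM apiece) forms over 30 min at RT, then faces library compounds up to 110 uM for another 30 min; AlphaScreen beads added, 20 min dark incubation, luminescence read.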
PLK1 PBD inh: PLK1 (human) polo-box domain binding inhibition. P53350. Potency, µM, for inactives: max response, negative = inhibition, most hits filed as inhibitors. 2.8% of 360,000 active. Plk1 PBD binding of FITC phosphopeptide, fluorescence polarization; note: potency is the fitted concentration of half-maximal effect; series mostly up to about 57 µM; % is set by controls: 0 for no effect and ±100 for the full control effect; nearly all actives have a fitted effect of over 65% in size
JMJD2A Tudor: blocks the human JMJD2A Tudor domain; O75164; AlphaScreen JMJD2A-Tudor / H3K4me3 peptide binding; Potency, µM (series often up to 114 µM), for the others: top-dose activity change, negative = inhibition, usual class: inhibitors; 4.4% of 390,000 active; note: potency is the fitted concentration of half-maximal effect; % is set by controls: 0 for no effect and ±100 for the full control effect; nearly all actives have a fitted effect of over 50% in size
Active calls of the source: *; [ ] = another dose, or the depositor's remark. Rows were chosen to be rich in hits. Some 12% of all compounds tested hit in one or more screens of this group. Unless noted, calls come from the whole dose curve; as a rule, active = well fitted curve in the direction sought with a large enough effect; inconclusive = small, poorly fitted or top-dose-only effect, or another doubt; inactive = no such curve, though single readings can be large; an effect the other way counts as inactive or inconclusive.

`COc1ccc(N2CCN(C(=O)c3ccc4c(c3)[nH]c(=S)n3c5ccccc5nc43)CC2)cc1` gave G9a inh 13µM* and BAZ2B inh inconclusive.
Cc1oc2ncnc(N3CCCCC3)c2c1C(=O)N1CCN(c2cccc(C(F)(F)F)c2)CC1 was read as G9a inh -35%[59 µM], HP1b binding inh -18%, BAZ2B inh -11%[57.1 µM] and JMJD2A Tudor -29%.
`COc1ccc(C(C)=O)cc1Cn1nnc(-c2ccccc2Br)n1` gave G9a inh 4%, PI5P4K alpha inh -9, HP1b binding inh 28%, BAZ2B inh 56µM*, PLK1 PBD inh -13% and JMJD2A Tudor -6%.
Screening O=S(=O)(Nc1cccc2cccnc12)c1ccccc1Br returned HP1b binding inh 32% and JMJD2A Tudor -11%.
CCCCC/C=C\C/C=C\C/C=C\C/C=C\CCCC(=O)C(F)(F)F was read as G9a inh 18%[59 µM].
For Cc1ccc2cc3cc(C(=O)N4CC(C)CC(C)C4)oc3nc2c1 (stereo not given) the results were G9a inh 3%[59 µM], PI5P4K alpha inh -9, HP1b binding inh 7%, BAZ2B inh 10%, PLK1 PBD inh 13µM* and JMJD2A Tudor -27%[11.4 µM].
`CC1=C(C(=O)Nc2cccc(C(F)(F)F)c2)C(c2ccccn2)n2ncnc2N1` (stereo not given) gave G9a inh 20µM*, HP1b binding inh 5%[57 µM], BAZ2B inh inconclusive and JMJD2A Tudor 50µM*.
`CC12CCC(=O)N1C(C(=O)NCc1ccccc1Cl)CS2` (stereo not given) gave G9a inh -2%[0.501 µM], PI5P4K alpha inh 3, HP1b binding inh 35%, BAZ2B inh -3%, PLK1 PBD inh -6% and JMJD2A Tudor -3%.
COc1ccc(N2C(S)=C(C#N)C(=O)NC2c2ccco2)cc1 (stereo not given) was read as G9a inh 35µM*, PI5P4K alpha inh -17, HP1b binding inh 6%, BAZ2B inh -30%, PLK1 PBD inh inconclusive and JMJD2A Tudor -16%.
For Cc1cccc2sc(NNC(=O)c3ccc4c(c3)OCCO4)nc12 the results were G9a inh 10µM*, PI5P4K alpha inh -1, HP1b binding inh 6%, BAZ2B inh inconclusive, PLK1 PBD inh -16% and JMJD2A Tudor inconclusive.
Screening COc1ccc(C(=O)C[n+]2cccc(C(N)=O)c2)cc1 returned G9a inh inconclusive, PI5P4K alpha inh -5, HP1b binding inh 26%, BAZ2B inh 3%, PLK1 PBD inh -11% and JMJD2A Tudor -6%.
For CCOc1ccc(NC(=O)c2c(C)nn(-c3ccc(F)cc3)c2-n2cccc2)cc1 the results were G9a inh inconclusive, HP1b binding inh 17%, BAZ2B inh -6% and JMJD2A Tudor -8%.
For CCCOc1ccc(C2C(C(=O)c3cc4ccccc4o3)=C(O)C(=O)N2c2cc(C)on2)cc1OC (stereo not given) the results were PI5P4K alpha inh inconclusive, HP1b binding inh 19%, BAZ2B inh -8%, PLK1 PBD inh inconclusive and JMJD2A Tudor -33%.
For COc1ccc(C(=O)OCCN2CCCCC2)cc1 the results were G9a inh 6%[59 µM], PI5P4K alpha inh 1, HP1b binding inh 31%, BAZ2B inh -18%, PLK1 PBD inh 2% and JMJD2A Tudor -2%.
Cc1ccoc1C(=O)NCCCNC(=O)c1occc1C was read as G9a inh 5%[12.7 µM], PI5P4K alpha inh -9, HP1b binding inh inconclusive, BAZ2B inh 16%, PLK1 PBD inh 27µM* and JMJD2A Tudor inconclusive.
COc1ccccc1CNC(=O)c1ccc2c(c1)N(Cc1ccc(C)cc1)CCS2 was read as G9a inh -19%[59 µM], HP1b binding inh 39%, BAZ2B inh -21% and JMJD2A Tudor -23%.
CCOc1ccc(CN2CCc3nc(Nc4ccc(OC)cc4OC)ncc3C2)cc1 was read as G9a inh inconclusive, HP1b binding inh -36%, BAZ2B inh -37% and JMJD2A Tudor 50µM*.
Screening COc1cccc(-c2nnc(SCC(=O)OC(C)C)n2Cc2ccco2)c1 returned G9a inh 40µM*, PI5P4K alpha inh inconclusive, HP1b binding inh -13%, BAZ2B inh -4%, PLK1 PBD inh 27µM* and JMJD2A Tudor -29%[11.4 µM].
COC(=O)c1c(C)cc(O)cc1O was read as PI5P4K alpha inh 5, HP1b binding inh 39%, PLK1 PBD inh 1% and JMJD2A Tudor -12%.
`Cc1[nH]c2ccccc2c1/C=N/NC(N)=S` gave G9a inh -26%[59 µM], PI5P4K alpha inh 2, HP1b binding inh 1%, BAZ2B inh -34%, PLK1 PBD inh -9% and JMJD2A Tudor -25%.
Screening CC1CCCN(c2ccc3nc4ccccc4c(=O)n3n2)C1 (stereo not given) returned G9a inh 50µM*, PI5P4K alpha inh 3, HP1b binding inh 33%, BAZ2B inh 6%, PLK1 PBD inh inconclusive and JMJD2A Tudor 79µM*.
COc1cc(OC)c2c(-c3ccccc3)cc(=O)oc2c1C(CCN1CCOCC1)c1ccc2c(c1)OCO2 (stereo not given) was read as G9a inh -44%[59 µM], PI5P4K alpha inh -2, HP1b binding inh inconclusive, PLK1 PBD inh -6% and JMJD2A Tudor 32µM*.
`CC(C)Cc1ccc(S(=O)(=O)NCc2nc3cccnc3n2Cc2ccccc2)cc1` gave G9a inh 6%[59 µM], HP1b binding inh 23%[57 µM], BAZ2B inh -2% and JMJD2A Tudor -21%.
O=C(CC1N=C2c3ccccc3N=C(SCc3ccccc3F)N2C1=O)NCc1cccs1 (stereo not given) was read as G9a inh 3%[59 µM], HP1b binding inh 2%, BAZ2B inh -14% and JMJD2A Tudor -24%.
For CCOc1ccc2oc(=O)cc(CN3CCN(c4cc(C)ccc4C)CC3)c2c1 the results were G9a inh -4%[59 µM], HP1b binding inh 23%, BAZ2B inh -2% and JMJD2A Tudor -19%.
`CCCS(=O)(=O)N1CCN(Cc2ccccc2OCC)CC1` gave G9a inh inconclusive, PI5P4K alpha inh 1, HP1b binding inh inconclusive, BAZ2B inh inconclusive, PLK1 PBD inh -3% and JMJD2A Tudor 2.8µM*.
For CC1CC(CC(=O)NNc2nc(-c3ccccc3)cs2)C(=O)O1 (stereo not given) the results were G9a inh 3%, PI5P4K alpha inh 1, HP1b binding inh 55%, BAZ2B inh -11%, PLK1 PBD inh 0% and JMJD2A Tudor 0%.
For COc1ccc(-c2nc3cnc(N(C)C)nc3n(CCc3ccccc3)c2=O)cc1 the results were G9a inh 14%[12.7 µM].
Screening COc1ccc(OCC(=O)Nc2ccc(Cl)cc2)cc1 returned PI5P4K alpha inh -1, HP1b binding inh 5%, BAZ2B inh 13%, PLK1 PBD inh -4% and JMJD2A Tudor -2%.
